# RE007 growth inh: qHTS Assay for Inhibitors of the HIV-1 protein Vpr; S. pombe RE007 Vpr strain, BacTiter-Glo ATP luminescence, 24 h; Potency, µM (highest dose often 92.2 µM), inactives show at the highest dose activity change, negative = less growth, most hits filed as inhibitors; 360,000 tested, 0.21% active; AID 651644, 2012; active means well fitted falling curve with a large enough effect; inconclusive means small, poorly fitted or top-dose-only effect; inactive means no such curve, though single readings can be large or run the other way; further: nearly all actives have a fitted effect of over 50% in size
#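 Fission yeast strain RE007, carrying one chromosomally integrated HIV-1 vpr copy, was seeded at OD 0.01 in PMG+AL medium with 23 nL pinned compound. After 24 h at 30 °C and 99% humidity, viability was read by BacTiter-Glo luminescence.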
# AMA1-RON2 inh: qHTS for Inhibitors of AMA1-RON; Towards Development of Antimalarial Drug Lead: Primary Screen | AID 720542, 2013 | Potency, µM (series often up to 58.2 µM), inactives show top-dose activity change, negative = inhibition, most hits filed as inhibitors | 360,000 tested, 0.2% active | AlphaScreen AMA1-biotinylated RON2 peptide binding;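 further: 0% = vehicle wells and -100% = peptide control; nearly all actives have a fitted effect of over 45% in size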
#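 AMA1 (3D7) with his tag at 25 nM final met compounds first, then biotinylated RON2 peptide at 25 nM; detection used donor plus acceptor beads, 10 µg/mL apiece, read by AlphaScreen after 30 min at room temperature.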
# AmpC detergent: qHTS Inhibitors of AmpC Beta-Lactamase (assay with detergent); AmpC hydrolysis of nitrocefin, absorbance 480 nm, 0.01% Triton; Potency, µM (top dose mostly 114 µM), for the others: at the top dose activity change, negative = inhibition, usual class: inhibitors; 370,000 tested, 0.041% active; AID 485294, 2010;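 further: 0% = no-compound wells and -100% = no-enzyme wells; nearly all actives have a fitted effect of over 25% in size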
# Target sequence (P00811 whole entry, looked up): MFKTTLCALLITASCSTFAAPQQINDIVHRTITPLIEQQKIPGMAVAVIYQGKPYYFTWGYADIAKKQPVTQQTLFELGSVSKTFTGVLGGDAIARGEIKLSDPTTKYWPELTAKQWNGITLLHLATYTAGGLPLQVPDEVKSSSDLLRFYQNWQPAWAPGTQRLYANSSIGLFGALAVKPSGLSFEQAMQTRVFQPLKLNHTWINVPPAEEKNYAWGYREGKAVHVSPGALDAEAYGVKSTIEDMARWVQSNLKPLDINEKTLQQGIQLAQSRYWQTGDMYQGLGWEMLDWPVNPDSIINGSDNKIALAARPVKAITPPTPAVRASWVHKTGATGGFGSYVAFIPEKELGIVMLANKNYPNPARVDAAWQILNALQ
#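 20 mM phosphate pH 7.0 + 0.01% (detergent screen) or 0.0001% Triton X-100; 5.3 nM AmpC reagent; cpd preinc 15 min RT; nitrocefin (800 uM stock) to start; A480 q20 s × 4 min; Activity was normalised to no-enzyme and no-compound control wells.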
# Sm TGR inh: qHTS Assay for the Inhibitors of Schistosoma Mansoni Peroxiredoxins | Schistosoma mansoni thioredoxin glutathione reductase (TGR), Q962Y6 | purified TGR, DTNB reduction, TNB absorbance 405 nm | Potency, µM (highest dose often 114 µM), inactives show at the highest dose activity change, negative = inhibition, actives largely listed as inhibitors | 360,000 tested, 3% active | AID 485364, 2010; further: nearly all actives have a fitted effect of over 60% in size
#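 TGR 20 nM + NADPH 100 uM (dispensed conc.), cpd preinc 15 min RT; start with NADPH (500 uM addition) then DTNB (15 mM addition). Kinetic TNB absorbance, 405 nm filter. Four-parameter Hill fit across titration.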
# AmpC inh no detg: qHTS Inhibitors of AmpC Beta-Lactamase (assay without detergent); P00811; 330,000 tested, 0.52% active; Potency, µM (titrated, usually from 57.1 µM), for inactives: at the highest dose activity change, negative = inhibition, usual class: inhibitors; AID 485341, 2010; AmpC nitrocefin hydrolysis, absorbance 480 nm, 0.0001% Triton;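 further: plate controls were no compound for no effect and no enzyme for full effect; nearly all actives have a fitted effect of over 20% in size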
#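 AmpC (5.3 nM in the dispensed reagent) in 20 mM phosphate pH 7.0 with 0.01% (detergent screen) or 0.0001% Triton X-100 was preincubated with compounds for 15 min at room temperature. Nitrocefin was then added from an 800 uM solution, and hydrolysis was followed at 480 nm.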
# Starred values were filed as active, the others as inactive; ? = inconclusive; . = no result given. Hits are enriched below; roughly 3.2% of the tested compounds scored in any of these assays. Unless noted, the call rests on the fitted dose curve; in most records, active means well fitted curve in the direction sought with a large enough effect; inconclusive means small, poorly fitted or top-dose-only effect, or another doubt; inactive means no such curve, though single readings can be large; an effect the other way counts as inactive or inconclusive. Unless noted, on the % scale 0 is the no-effect control and ±100 the full control effect; potency means the concentration at half of the fitted maximal effect.
SMILES,RE007 growth inh,AMA1-RON2 inh,AmpC detergent,Sm TGR inh,AmpC inh no detg
COc1ccc(-n2c(=O)c3c4c(sc3n(Cc3ccc(F)cc3)c2=O)CN(C(C)=O)CC4)c(OC)c1,.,.,-1.7%,-4.8%,.
COCCn1c(-c2ccco2)csc1=Nc1cccnc1,-11.2%,-20.2%,-6.1%,?,-7.7%
CCOC(=O)C1=C(C)N(c2ccc(C)cc2)C(=O)/C1=C\c1ccc(O)c(OC)c1,-14.3%,?,4.6%,3.16µM*,-9.6%
CC(=O)Nc1ccccc1-c1nc2ccccc2n(C(C)C(=O)Nc2cccc(C)c2C)c1=O (centres undefined),.,.,-6.1%,-8.2%,.
O=[N+]([O-])c1ccc(Cl)cc1Sc1nc2ccccc2o1,0.0%,?,-13.2%,-12.2%,-19.1%
COCCCNC(=O)c1cnc2sc(N3CCCCCC3)nn2c1=O,.,.,19.1%,41.6%,.
COc1ccc(CNC(=S)Nc2ccccc2)cc1,4.0%,10.2%,3.7%,35.5µM*,-11.9%
COc1ccc(C(=O)NNC(=S)NC(=O)c2ccc(OC)cc2)cc1,-11.2%,109.4%,-12.0%,-20.6%,-34.6%
CC(=O)Nc1cccc(NC(=O)CSc2cn(CC(=O)N(C(C)C)C(C)C)c3ccccc23)c1,.,.,-3.6%,1.3%,.
COc1ccc(N2C(=O)CC(n3cnc4ccccc43)C2=O)cc1 (centres undefined),3.3%,0.0%,-1.9%,-22.1%,1.0%
O=C(CC(NCc1cccnc1)C(=O)O)Nc1ccc(F)cc1 (centres undefined),.,.,14.6%,0.7%,.
COCc1nnc(NC(=O)c2ccc(S(=O)(=O)N(C)c3ccccc3)cc2)o1,12.6%,50.1%,?,1.1%,39.8µM*
Cn1c(OCc2ccco2)nc2c1c(=O)n(Cc1ccc(Cl)c(Cl)c1)c(=O)n2C,-8.2%,-12.0%,?,22.4µM*,19.7%
CCc1ccc(CNC(=O)c2sc3nc[nH]c(=O)c3c2C)cc1,.,.,-0.1%,19.1%,.
COCCOC(=O)c1c(-c2ccccc2)c(-c2ccccc2)nn(C)c1=O,.,.,16.2%,0.2%,.
CCc1ccc2oc(-c3ccc(NC(C)=O)cc3)nc2c1,5.62µM*,0.0%,-0.2%,-3.1%,81.5%
O=C(O)C1(S(=O)(=O)CCC(F)=C(F)F)CC1,4.8%,17.6%,-1.2%,31.6µM*,-10.4%
C[n+]1ccc(/C=N/Nc2nc(Cl)c(C#N)c(Cl)c2Cl)cc1,?,31.3%,-6.6%,11.2µM*,-22.6%
CCOC(=O)N1C(=O)[C@@](CC)(c2ccccc2)N1C(=O)OCC,6.7%,-2.2%,?,?,-5.4%
O=C1C(=C(O)c2ccccc2)C(=O)c2ccccc21,-24.0%,-5.3%,-12.2%,-15.3%,-29.3%
Cc1noc(Cn2c(=O)c3ccccc3n(CC(=O)Nc3cccc(Cl)c3C)c2=O)n1,.,.,1.3%,-5.1%,.
CC1CC(C)CC(C)C(O)C(C#N)=CC=CCC(C2CCCC2C(=O)O)OC(=O)CC(O)C(C)C1 (centres undefined),6.31µM*,12.2%,.,.,.
C/C(=N\N=C(/N)SC1CC(=O)N(c2ccccc2)C1=O)c1cccs1 (centres undefined),-4.7%,8.9%,2.5%,5.4%,-29.9%

# Screening results (PubChem)
